The record followed here is PubChem BioAssay (NCATS).

Inconclusive results are not listed. The source made the active and inactive calls. Unless noted, calls follow the shape of the dose curve; as a rule, active = well fitted curve in the direction sought with a large enough effect; inconclusive = small, poorly fitted or top-dose-only effect, or another doubt; inactive = no such curve, though single readings can be large; an effect the other way counts as inactive or inconclusive.

Assay [1] in a line: P-glycoprotein substrates identified in KB-3-1 adenocarcinoma cell line, qHTS therapeutic library screen (AID 1346986). Also: nearly all actives have a fitted effect of over 60% in size. Put shortly:
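Compounds were tested in dose-response against KB-3-1 and KB-8-5-11 cells at 37 degree C for 72 h, and viability was measured by luminescence. AC50 values came from curve fitting with class-based activity calls.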

The nature of assay [2]: P-glycoprotein substrates identified in KB-8-5-11 adenocarcinoma cell line, qHTS therapeutic library screen (AID 1346987). Also: nearly all actives have a fitted effect of over 65% in size. Also: potency is read from the fitted curve at half-maximal effect. Put shortly: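 KB-8-5-11: colchicine-selected sub-line of KB-3-1 over-expressing P-gp; assay medium lacked colchicine. 72 h drug exposure at 37 degree C, CellTiter-Glo.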
For orientation: qHTS replaces the single test concentration by a dilution series.

Assay [3] has as its system Zika virus NS2B-NS3 protease (unlinked complex). Put plainly: Primary screen GU Rhodamine qHTS for Zika virus inhibitors: Unlinked NS2B-NS3 protease assay (AID 1347159). Also: % is scaled to controls: 0 for no effect and ±100 for the full control effect; nearly all actives have a fitted effect of over 60% in size. The procedure, abridged:
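Compounds, tested up to 114 microM, were incubated for 15 minutes with 25 nM unlinked NS2B-NS3 protease at pH 8.0. Cleavage of 1.5 microM Rhodamine110 substrate was then followed by fluorescence for 15 minutes.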

Assay [4] has as its target Cytochrome P450 2D6 (Homo sapiens) (UniProt P10635). The assay is described as follows: Cytochrome P450 family 2 subfamily D member 6 (CYP2D6) small molecule antagonists: luciferase biochemical (cell-free) qHTS assay (AID 1645840; active = well fitted curve in the direction sought with a large enough effect in the repeat runs; an effect the other way counts as inactive or inconclusive; also: nearly all actives have a fitted effect of over 55% in size; also: potency is read from the fitted curve at half-maximal effect; as to activity change, negative = inhibition: % is scaled to controls: 0 for no effect and ±100 for the full control effect). The procedure, abridged:
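P450-Glo luminescent screen: recombinant CYP2D6 enzyme–proluciferin substrate mix preincubated with compound 10 min at room temperature, then NADPH regeneration added for 1 h at room temperature. Detection reagent added for 20 min; luciferin light read as relative luminescence units.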

Assay [5] in a line: Primary qHTS for inhibitors of nuclear receptor binding SET domain protein 2 (NSD2) in an RCH-ACV wild type WT cells (2C) (AID 1645877). Also: nearly all actives have a fitted effect of over 70% in size. Also: potency is read from the fitted curve at half-maximal effect.
Assay [6] can be described thus: Primary redox qHTS assay for identification of artifact compounds. (AID 1845223).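 Also: 0% = DMSO and 100% = reference compound.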 The procedure, abridged: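 Amplex Red (25 uM) and HRP (250 mU/mL) in HBSS, with compounds for 15 min, then 250 uM DTT for 30 min, room temperature, dark. Fluorescence 525/598 nm read; normalized to DMSO and 10 uM DA3003; Hill fit.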
The next assay deals with KB-3-1. Put plainly: Cytotoxic Profiling of Annotated Libraries Using Quantitative High-Throughput Screening (AID 1296008). Also: nearly all actives have a fitted effect of over 60% in size. Also: potency is read from the fitted curve at half-maximal effect. As to max response: % is scaled to controls: 0 for no effect and ±100 for the full control effect. As to conditions: Five cell lines viability, CellTiter-Glo ATP luminescence, 48-72 h; max response: stronger effect = lower value. Put shortly:
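Cells exposed to compounds for 48 or 72 hr at 37 degrees Celsius. Viability read as ATP-coupled luminescence with CellTiter-Glo after 10 min at room temperature.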

The next assay deals with CAOV3. The assay is described as follows: Primary qHTS to identify gynecologic anti-cancer compounds using libraries of approved drugs and bioactive compounds (AID 1345084). Also: nearly all actives have a fitted effect of over 55% in size. Also: potency is read from the fitted curve at half-maximal effect. As to conditions: Gynecologic cancer cell panel viability, ATPlite luminescence, 48 h; series mostly up to 57.5 µM. Put shortly:
(§1)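 Cell viability after 48 h drug treatment, ATPlite luminescence readout; five doses.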

The test system of the next assay is JEG-3. The assay is described as above. To be noted: Gynecologic cancer cell panel viability, ATPlite luminescence, 48 h; series mostly up to 57.5 µM. Put shortly: as §1
Background: In ATP-based viability assays light output follows the ATP content of the culture.

In the next assay the test system is SKOV3. Described as above. As to conditions: Gynecologic cancer cell panel viability, ATPlite luminescence, 48 h; series mostly up to 57.5 µM. Put shortly: as §1
Another assay deals with HeLa. The description is as above. To be noted: Gynecologic cancer cell panel viability, ATPlite luminescence, 48 h; series mostly up to 57.5 µM. Put shortly:
as §1

The nature of assay [7]: Cytotoxicity counterscreen for inhibitors of SARS-CoV-2 cell entry (AID 1645845; calls by dose curve; also: potency is read from the fitted curve at half-maximal effect; nearly all actives have a fitted effect of over 50% in size). Put shortly: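 HEK293-ACE2 cells (Expi293F stably expressing human ACE2) seeded overnight, then compound for 1 h plus 48 h at 37C. Viability as ATP content by luminescence; normalized to wells with cells and media-only wells.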
In general terms: The purpose of a counterscreen is to sort out artefacts and off-target activity.

Assay [8] in a line: Primary qHTS to identify inhibitors of SARS-CoV-2 cell entry (AID 1645846; calls by dose curve; also: potency is read from the fitted curve at half-maximal effect; nearly all actives have a fitted effect of over 45% in size). To be noted: activity change, negative = inhibition: at 57.1 µM (top of the series) unless noted. The procedure, abridged:
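Entry measured by luciferase signal 48 h after adding SARS-CoV-2-S pseudotyped MLV particles to HEK293-ACE2 cells preincubated 1 h with compounds. Normalisation: bald particles and spike particles.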

Assay [9] can be described thus: qHTS drug screen for cell cycle checkpoint inhibitors in PARPi-resistant BRCA-mutant ovarian cancer cell lines. (AID 1963452; calls by dose curve). To be noted: PEO1/OlaR viability, CellTiter-Glo luminescence, 96 h, stronger effect = lower value. The procedure, abridged:
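PEO1, PEO4 and PEO1/OlaR ovarian cancer cells, 600 per well, exposed 96 h at 37C to a dilution series. Viability read by CellTiter-Glo luminescence, normalized to DMSO and empty wells; activity summarized as Z-AUC.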

The next assay deals with HACAT. Put plainly: qHTS assay to identify novel small-molecules to repurpose for Merkel cell carcinoma treatment (AID 1296009). Also: nearly all actives have a fitted effect of over 60% in size. As to conditions: MCC and control cell lines, CellTiter-Glo viability, 72 h; at 44.8 µM (top of the series) unless noted. The procedure, abridged:
(§2)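 Cells were incubated with compound for 72 hr at 37 degree celsius before CellTiter-Glo addition. Luminescence was normalized with no-cell wells as full cytotoxicity and DMSO as baseline.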

The subject of another assay is NIH3T3. Described as above. To be noted: MCC and control cell lines, CellTiter-Glo viability, 72 h; at 44.8 µM (top of the series) unless noted. The procedure, abridged:
as §2

Assay [10] addresses Cytochrome P450 2C9 (Homo sapiens) (UniProt P11712). Put plainly: Cytochrome P450 family 2 subfamily C member 9 (CYP2C9) small molecule antagonists: luciferase biochemical (cell-free) qHTS assay (AID 1645842; active = well fitted curve in the direction sought with a large enough effect in the repeat runs; an effect the other way counts as inactive or inconclusive; also: % is scaled to controls: 0 for no effect and ±100 for the full control effect; nearly all actives have a fitted effect of over 55% in size). The procedure, abridged:
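Luminescence, after 20 min with luciferin detection reagent, reflected CYP2C9 turnover during a 1 h NADPH-driven reaction at 37C. Enzyme-substrate mix contained 0.4% bovine serum albumin and was preincubated with compound 10 min at room temperature.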

Cytochrome P450 2D6 (Homo sapiens), sequence (P10635 whole entry, looked up): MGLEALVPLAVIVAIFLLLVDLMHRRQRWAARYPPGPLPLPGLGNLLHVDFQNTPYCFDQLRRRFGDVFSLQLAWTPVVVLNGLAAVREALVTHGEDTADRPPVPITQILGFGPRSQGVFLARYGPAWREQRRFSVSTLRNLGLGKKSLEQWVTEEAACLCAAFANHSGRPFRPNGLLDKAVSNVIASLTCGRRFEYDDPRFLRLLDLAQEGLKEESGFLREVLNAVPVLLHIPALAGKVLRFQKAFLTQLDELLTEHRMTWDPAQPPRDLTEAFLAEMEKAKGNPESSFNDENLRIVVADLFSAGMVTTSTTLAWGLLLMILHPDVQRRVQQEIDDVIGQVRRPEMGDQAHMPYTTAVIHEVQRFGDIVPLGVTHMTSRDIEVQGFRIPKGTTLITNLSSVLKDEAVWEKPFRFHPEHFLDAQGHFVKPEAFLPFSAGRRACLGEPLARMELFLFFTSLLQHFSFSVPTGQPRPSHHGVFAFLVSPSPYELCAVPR
Cytochrome P450 2C9 (Homo sapiens), sequence (P11712 whole entry, looked up): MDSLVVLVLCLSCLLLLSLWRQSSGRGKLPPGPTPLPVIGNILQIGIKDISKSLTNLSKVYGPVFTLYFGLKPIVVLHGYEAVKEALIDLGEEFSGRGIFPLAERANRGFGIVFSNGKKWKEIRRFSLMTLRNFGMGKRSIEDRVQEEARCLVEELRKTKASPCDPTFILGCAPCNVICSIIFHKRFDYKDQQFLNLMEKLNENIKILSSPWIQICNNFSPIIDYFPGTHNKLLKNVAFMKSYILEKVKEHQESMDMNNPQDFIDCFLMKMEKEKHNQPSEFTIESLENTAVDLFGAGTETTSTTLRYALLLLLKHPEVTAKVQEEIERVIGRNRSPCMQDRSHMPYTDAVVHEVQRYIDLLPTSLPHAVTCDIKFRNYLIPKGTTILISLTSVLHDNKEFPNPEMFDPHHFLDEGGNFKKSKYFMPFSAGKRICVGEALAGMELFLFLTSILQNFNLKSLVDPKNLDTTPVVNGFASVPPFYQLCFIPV

Consider `Cc1c(Cl)c(OCC(=O)N2CCN(C)CC2)nc2sc(C(=O)NC3CC3)c(N)c12`, for which the Potency entry in [1], in assay [2], in assay [3], in [4], in assay [5] and in assay [6] was “inactive” each time. The Potency result with CAOV3, with JEG-3 and with SKOV3 was “inactive” each time. In addition, the molecule was called inactive in the assay with KB-3-1.

As to `CC[C@H]1C2CC3[C@@H]4N(C)c5ccccc5[C@]45C[C@@H]([C@H]2[C@H]5O)N3[C@@H]1O`, the Potency entry (in assay [2]; in assay [3]; in assay [5]; in the assay on CAOV3; in the assay on HeLa; in the assay on JEG-3) was “inactive” each time. In addition, the Potency entry in the assay on SKOV3 is “inactive”. In addition, in the assay with KB-3-1, the max response is 0.117% (inactive).

Turning to `C=CCN1CC[C@]23c4c5ccc(O)c4O[C@H]2[C@@H](O)CC[C@@]3(O)[C@H]1C5`, the Potency entry (in [3]; in assay [5]; in assay [6]; in the assay on CAOV3; in the assay on HeLa; in the assay on JEG-3) was “inactive” in each case. The Potency entry in the assay on SKOV3 was “inactive”. Further, in the assay on KB-3-1, the max response is 3.34% (inactive).

`CC1=C[C@H]2O[C@@H]3C[C@H]4OC(=O)/C=C/C=C/C(=O)OCC/C(C)=C/C(=O)OC[C@@]2(CC1)[C@]4(C)[C@]31CO1`: the Potency was 17.8 nM (active) in [2]; 3.2 nM (active) in assay [5]; 20 nM (active) with KB-3-1; 89.1 nM (active) in the assay with HeLa; 126 nM (active) in the assay with JEG-3; 70.8 nM (active) in the assay on SKOV3. Also, the Potency entry in [3] is “inactive”.

Take `COC1CC(O[C@H]2CC[C@]3(C=O)C4CC[C@]5(C)[C@@H](C6=CC(=O)OC6)CC[C@]5(O)[C@@H]4CC[C@@H]3C2)OC(C)C1O[C@@H]1O[C@H](CO)[C@@H](O[C@@H]2O[C@H](CO)[C@@H](O)[C@H](O)[C@H]2O)[C@H](O)[C@H]1O` (stereo not given in full): the Potency entry in assay [3] was “inactive”. Besides, the Potency in assay [5] is 123 nM (active); in the assay with KB-3-1, 174 nM (active); with HeLa it was 398 nM (active); in the assay with SKOV3, 398 nM (active).

For `CC(C)(C)[C@]1(O)C[C@@H]2OC(=O)C[C@@]23C(=O)O[C@@H]2OC(=O)[C@@H](O)[C@]213`, the Potency entry (in [2]; in [3]; in assay [5]; in assay [6]; in the assay on JEG-3; with SKOV3) was “inactive” each time. Also, the max response in the assay with KB-3-1 was -3.84% (inactive).

As to `CC(=O)O[C@@H]1[C@@H](O)[C@H]2O[C@@H]3C=C(C)[C@@H](O)C[C@]3(CO)[C@]1(C)[C@]21CO1`, the Potency was 904 nM (active) in [2]; 358 nM (active) in [5]; 805 nM (active) in the assay on KB-3-1; 2510 nM (active) in the assay on HeLa; 1260 nM (active) in the assay on SKOV3. Besides, the Potency result in assay [3] and in assay [6] was “inactive” throughout.

As to `COc1ccc2c3c([nH]c2c1)C(C=C(C)C)N1C(=O)C2CCCN2C(=O)C1C3` (stereo not given), the Potency result (in assay [1]; in [3]; in [6]; in the assay with CAOV3; in the assay with HeLa; with JEG-3) was “inactive” throughout. Moreover, in the assay with KB-3-1, the molecule was classed as inactive.

On to `CO[C@@H]1C[C@H](O[C@H]2CC[C@@]3(C)C(CCC4C3CC[C@]3(C)[C@@H](C5=CC(=O)OC5)[C@@H](OC(C)=O)CC43O)C2)O[C@H](C)[C@@H]1O[C@H]1O[C@H](CO[C@@H]2O[C@H](CO)[C@@H](O)[C@H](O)[C@H]2O)[C@@H](O)[C@H](O)[C@H]1O` (stereo not given in full), for which the Potency in assay [2] was 873 nM (active); in [5], 774 nM (active); with KB-3-1, 979 nM (active); in the assay on CAOV3, 2240 nM (active); with HeLa, 1580 nM (active); with SKOV3, 2000 nM (active). The Potency result in [3] is “inactive”. Also, the redox activity (% of DA3003) in [6] was 15.6% [at 11.5 µM] (inactive).

`CC(=O)OC[C@]12C[C@H](O)C(C)=C[C@H]1O[C@@H]1[C@H](O)[C@@H](O)[C@@]2(C)[C@]12CO2`: the Potency in [2] is 4040 nM (active); in [5], 713 nM (active); in the assay on KB-3-1, 2270 nM (active); in the assay on CAOV3, 3980 nM (active); in the assay with HeLa it was 7940 nM (active); in the assay on SKOV3, 3980 nM (active). Also, the Potency entry in assay [3] and in assay [6] was “inactive” in each case.

For the molecule `C[C@@H]1CN(Cc2ccc(F)cc2)CCN1C(=O)COc1ccc(Cl)cc1NC(N)=O`, the Potency result (in assay [3]; in assay [6]; in the assay on JEG-3) was “inactive” in each case. The Potency is 2510 nM (active) in assay [7], 2510 nM (active) in assay [8] and 3160 nM (active) with SKOV3. The Z-AUC in [9] was -0.0879 (inactive); in [9] (measured here: PEO1 parental Z-AUC), -1.28; in assay [9] (measured here: PEO4 Z-AUC), 0.406.

As for `COC1C=CC23c4cc5c(cc4COC2(O)CN(C)C3C1)OCO5` (stereo not given), the Potency result (in assay [1]; in assay [2]; in [3]; in assay [5]; in the assay with CAOV3; in the assay on HeLa) was “inactive” in each case. The Potency result in the assay on JEG-3 is “inactive”. The molecule was classed as inactive in the assay on HACAT.

On to `CC1=CC2OC3[C@H](O)C[C@@](C)([C@]34CO4)[C@@]2(CO)[C@H](O)C1=O` (stereo not given in full), for which the Potency was 1460 nM (active) in assay [2] and 1830 nM (active) in assay [5]. Moreover, the Potency result (in assay [3]; in assay [6]; in the assay with JEG-3) was “inactive” throughout.

Take `CC[C@@]1(O)C(=O)OCc2c1cc1n(c2=O)Cc2cc3c(OC)cccc3nc2-1`: the Potency in [2] is 805 nM (active); in the assay with KB-3-1 it was 1280 nM (active); in the assay on SKOV3, 447 nM (active). Also, in [3], the Potency result is “inactive”.

As for `CN1CCN(c2nc3ccccc3nc2Cl)CC1`, the Potency result (in assay [1]; in assay [2]; in [3]; in assay [5]; in assay [6]; in the assay on CAOV3) was “inactive” in each case. Also, the Potency result with HeLa and in the assay on JEG-3 was “inactive” in each case. In addition, the result in the assay on KB-3-1 and with NIH3T3 was inactive.

As to `C=C1C[C@]2(O)[C@@]3(C)CCC(=O)C(C)(C)C3=C(O)C(=O)[C@@]2(C)[C@@H]2C(=O)O[C@@](C)(C(=O)OC)C(=O)[C@@]12C`, the Potency entry (in [2]; in assay [5]; in the assay with CAOV3; in the assay with HeLa; with JEG-3; in the assay on SKOV3) was “inactive” each time. For the same molecule, in the assay on KB-3-1, the max response was 1.74% (inactive).

On to `Cc1ccccc1CN1CCC(N2CCC(n3c(=O)[nH]c4ccccc43)CC2)CC1`, for which the Potency result (in assay [3]; in assay [10]; in assay [5]; with HeLa; in the assay on JEG-3) was “inactive” each time. Also, the Potency in assay [4] is 12000 nM (active). The result with NIH3T3 was inactive.
